DT40 TDP1 no CPT: qHTS for Inhibitors of human tyrosyl-DNA phosphodiesterase 1 (TDP1): qHTS in cells in absence of CPT | 420,000 tested, 15% active | DT40 Tdp1-/- hTDP1 cells, no CPT, ATP luminescence, 48 h | Potency, µM (top dose mostly 46.2 µM), most hits filed as inhibitors; also: nearly all actives have a fitted effect of over 55% in size
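Seeded 400 DT40-hTDP1 cells/well (vehicle DMSO, no 20 nM CPT); pinned compounds; ≥48 hr at 37 °C; CellTiter-Glo luminescence as viability measure.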
Gal4-VP16 FLuc: counter-screen for ROR gamma inhibitors: Gal4-VP16 reporter; Drosophila S2 Gal4-VP16 UAS-luciferase, luminescence, 20 h; 310,000 tested, 3.5% active; AID 2546; Potency, µM (highest dose often 53.6 µM), usual class: inhibitors;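 also: Gal4-VP16 expression switched on by copper sulfate through the metallothionein promoter; nearly all actives have a fitted effect of over 50% in size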
TDP1 cell CPT: growth inhibition of DT40 Tdp1-/-;hTDP1 cells with camptothecin (screen for TDP1 inhibitors) | chicken DT40 Tdp1-/-;hTDP1 cells + 20 nM CPT, ATP luminescence, 48 h | Potency, µM (top dose mostly 46.2 µM), hits mostly inhibitors | 420,000 tested, 12% active | AID 686979; also: nearly all actives have a fitted effect of over 55% in size
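Cell growth measured by CellTiter-Glo luminescence after a minimum 48 h, 37 C compound exposure with 20 nM CPT in Tdp1-knockout DT40 cells stably expressing hTDP1, seeded 400/well; qHTS titration format.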
TDP1 inh: blocks human tyrosyl-DNA phosphodiesterase 1 | Q9NUW8 | recombinant TDP1, AlphaScreen DNA substrate cleavage | Potency, µM (top dose mostly 130 µM), actives largely listed as inhibitors | 350,000 tested, 0.28% active; also: nearly all actives have a fitted effect of over 40% in size
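Steps: enzyme plus compound, 15 min RT; add biotin/phosphotyrosine-FITC oligonucleotide (15 nM final), react 5 min; add donor/acceptor beads (10 ug/ml final), 10 min; read AlphaScreen. Tdp1 at 1 nM final.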
RORgamma inh: blocks mouse ROR gamma transcriptional activity. P51450. Drosophila S2 Gal4-RORgamma UAS-luciferase reporter, 20 h. Potency, µM (series often up to 53.6 µM), hits mostly inhibitors. 310,000 tested, 5.4% active; also: nearly all actives have a fitted effect of over 60% in size
Target sequence (P51450 whole entry, looked up, the tested form may be a part): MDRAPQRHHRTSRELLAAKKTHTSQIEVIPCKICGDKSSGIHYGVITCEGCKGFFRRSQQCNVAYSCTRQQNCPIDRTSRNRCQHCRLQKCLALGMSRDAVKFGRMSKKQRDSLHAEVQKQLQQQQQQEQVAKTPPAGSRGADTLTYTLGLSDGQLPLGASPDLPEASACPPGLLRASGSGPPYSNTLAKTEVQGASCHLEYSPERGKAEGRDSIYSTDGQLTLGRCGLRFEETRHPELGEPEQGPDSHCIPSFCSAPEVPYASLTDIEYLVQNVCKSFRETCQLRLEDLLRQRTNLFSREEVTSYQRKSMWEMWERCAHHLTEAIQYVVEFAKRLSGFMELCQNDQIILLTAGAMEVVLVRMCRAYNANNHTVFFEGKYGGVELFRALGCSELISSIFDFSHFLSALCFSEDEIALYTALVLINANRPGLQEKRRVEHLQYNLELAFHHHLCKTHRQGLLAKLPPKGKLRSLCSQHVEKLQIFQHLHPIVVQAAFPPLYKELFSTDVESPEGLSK
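Read-out: Photinus luciferase luminescence; inhibitors lower reporter signal. Insect Schneider cells with Gal4-ROR gamma fusion under metallothionein promoter, UAS reporter; 700 uM final copper sulfate induction, 20 hr, ambient temperature.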
A number is an active result; ! = a repeat was not active. Compounds with a hit are over-represented: about 19% of the library has one in this group of screens. Calls follow the shape of the dose curve; as a rule, active = well fitted curve in the direction sought with a large enough effect; inconclusive = small, poorly fitted or top-dose-only effect, or another doubt; inactive = no such curve, though single readings can be large; an effect the other way counts as inactive or inconclusive.

Screening CC1=CC(C)C(COC(N)=O)(COC(N)=O)C(C)C1 (centres undefined) returned DT40 TDP1 no CPT inactive, Gal4-VP16 FLuc inactive, TDP1 cell CPT inactive, TDP1 inh inactive and RORgamma inh inactive.
For CC1=Nc2cc(C(=O)N3CCC4(CC3)OCCO4)ccc2Sc2ccc(Cl)cc21 the results were DT40 TDP1 no CPT inconclusive, Gal4-VP16 FLuc inactive, TDP1 cell CPT inconclusive, TDP1 inh inactive and RORgamma inh inactive.
CC(C)C[C@H]1COc2cccc(N3CCN(C)CC3)c2S(=O)(=O)N1 was read as DT40 TDP1 no CPT inactive and TDP1 cell CPT inactive.
O=c1c2ccccc2nc(-c2ccccc2)n1-c1ccc(O)cc1 was read as DT40 TDP1 no CPT inconclusive, Gal4-VP16 FLuc inactive, TDP1 cell CPT inconclusive, TDP1 inh inactive and RORgamma inh inactive.
O=[N+]([O-])c1ccc(N2CCOCC2)c2cccnc12 was read as DT40 TDP1 no CPT inconclusive, Gal4-VP16 FLuc inactive, TDP1 cell CPT inactive, TDP1 inh inactive and RORgamma inh inactive.
For C=CCN1CC[C@]23c4c5ccc(O)c4OC2C(=O)CC[C@]3(O)C1C5 (some centres undefined) the results were DT40 TDP1 no CPT inactive, Gal4-VP16 FLuc inactive, TDP1 cell CPT inactive, TDP1 inh inactive and RORgamma inh inactive.
For CCCCn1c(C)c(C(=O)OCC)c2c(CN3CCOCC3)c(O)ccc21 the results were DT40 TDP1 no CPT inactive, Gal4-VP16 FLuc inactive, TDP1 cell CPT inactive, TDP1 inh inactive and RORgamma inh inactive.
CC(O)(c1ccncc1)c1nc(-c2cccc(C(F)(F)F)c2)cs1 (centres undefined) was read as DT40 TDP1 no CPT 21µM and TDP1 cell CPT 23µM.
For CCc1cccc(CC)c1N(COC)C(=O)CCl the results were DT40 TDP1 no CPT inconclusive, Gal4-VP16 FLuc inactive, TDP1 cell CPT 21µM!, TDP1 inh inactive and RORgamma inh inactive.
For CCOC(=O)c1ccc(N2C(=O)c3n[nH]c(-c4cccs4)c3C2c2ccc(OC)cc2OC)cc1 (centres undefined) the results were DT40 TDP1 no CPT 21µM, TDP1 cell CPT 23µM and TDP1 inh inactive.
`CN1C(=S)CN=C(c2ccccc2)c2cc(Cl)ccc21` gave DT40 TDP1 no CPT 15µM, Gal4-VP16 FLuc inactive, TDP1 cell CPT inconclusive, TDP1 inh inactive and RORgamma inh inactive.
`COc1cccc(-c2nc(CS(=O)CC(=O)N3CCC4(CC3)OCCO4)c(C)o2)c1` (centres undefined) gave DT40 TDP1 no CPT inactive, Gal4-VP16 FLuc inactive, TDP1 cell CPT inactive, TDP1 inh inactive and RORgamma inh inactive.
COC(=O)C1=C(c2ccc(F)cc2OCc2ccccc2)C[C@@H]2CC[C@H]1N2C(=O)NCc1ccccc1 was read as DT40 TDP1 no CPT inconclusive, TDP1 cell CPT inconclusive and TDP1 inh inactive.
For CCOC(=O)[C@]12Cc3cc(C)ccc3[C@H]1N(C)C(=O)c1ccccc12 the results were DT40 TDP1 no CPT 16µM and TDP1 cell CPT 16µM.
For CN1C(=O)N(C)C(=O)C(CCc2ccncc2)(Cc2ccc3c(c2)OCO3)C1=O the results were DT40 TDP1 no CPT 16µM, Gal4-VP16 FLuc inactive, TDP1 cell CPT inconclusive, TDP1 inh inactive and RORgamma inh inactive.
`O=c1[nH]c(=S)n(C2CC2)c(O)c1/C=N/Nc1ccccc1` gave DT40 TDP1 no CPT inactive, Gal4-VP16 FLuc inactive, TDP1 cell CPT inactive, TDP1 inh inactive and RORgamma inh inactive.
CC/C(=N\NC(=O)c1ccccc1O)c1c(O)n(C2CCCCC2)c(=O)[nH]c1=O was read as DT40 TDP1 no CPT inactive, Gal4-VP16 FLuc 8.9µM, TDP1 cell CPT inactive, TDP1 inh inactive and RORgamma inh 2.5µM.
Screening Cc1ccc(NC(=O)Cn2cc(C(=O)c3ccccc3)c3ccccc32)cc1 returned DT40 TDP1 no CPT inconclusive, TDP1 cell CPT inactive and TDP1 inh inactive.
`CCOC(=O)C1(c2ccccc2)CCN(CCC(=O)Nc2ccc(F)cc2)CC1` gave DT40 TDP1 no CPT inconclusive, TDP1 cell CPT inconclusive and TDP1 inh inactive.
Screening COc1ccccc1C(=O)C1CCCN(Cc2cnc(C)s2)C1 (centres undefined) returned DT40 TDP1 no CPT 21µM, Gal4-VP16 FLuc inactive, TDP1 cell CPT inconclusive, TDP1 inh inactive and RORgamma inh inactive.
CCOc1cc(C2NCc3ccccc3-n3cccc32)ccc1O (centres undefined) was read as DT40 TDP1 no CPT inconclusive, Gal4-VP16 FLuc inactive, TDP1 cell CPT 23µM, TDP1 inh inactive and RORgamma inh inactive.
Cc1ncc(CNC(=O)N(CCCl)N=O)c(N)n1 was read as DT40 TDP1 no CPT inconclusive, Gal4-VP16 FLuc inactive, TDP1 cell CPT 20.6µM!, TDP1 inh inactive and RORgamma inh inactive.
COc1ccc(OCC(=O)N2CCCC(N3CCN(c4ccccc4C)CC3)C2)cc1 (centres undefined) was read as DT40 TDP1 no CPT 21µM, Gal4-VP16 FLuc inactive, TDP1 cell CPT 16µM, TDP1 inh inactive and RORgamma inh inconclusive.
For CN1CC(C(=O)c2ccc(Cl)cc2)C(c2ccc(Cl)cc2Cl)C1 (centres undefined) the results were DT40 TDP1 no CPT inconclusive, Gal4-VP16 FLuc inactive, TDP1 cell CPT inconclusive and RORgamma inh inactive.
CCOC(=O)c1cccc(-[n+]2c(-c3ccccc3)cc(-c3ccccc3)cc2-c2ccccc2)c1 was read as DT40 TDP1 no CPT 1.6µM and TDP1 cell CPT 1.6µM.
For O=c1[nH]c(O)c(/C=C2\C=NN=C2c2ccccc2)c(=O)[nH]1 the results were DT40 TDP1 no CPT inactive, Gal4-VP16 FLuc inactive, TDP1 cell CPT inconclusive, TDP1 inh inactive and RORgamma inh inactive.
CCC1CCC(C)N(N=O)C1 (centres undefined) was read as DT40 TDP1 no CPT inactive and TDP1 cell CPT inactive.
For Cc1ccc(N2C(=O)NC(=O)/C(=C/c3ccoc3)C2=O)cc1 the results were DT40 TDP1 no CPT inconclusive, Gal4-VP16 FLuc inactive, TDP1 cell CPT inactive, TDP1 inh 3.16µM and RORgamma inh inactive.
Cn1cccc1CN1CCN(C(=O)COc2ccccc2)CC1 was read as DT40 TDP1 no CPT inactive, Gal4-VP16 FLuc inactive, TDP1 cell CPT inactive, TDP1 inh inactive and RORgamma inh inactive.
Screening Cc1ccc(C)c(NC(=S)NCCc2cnc[nH]2)c1 returned DT40 TDP1 no CPT inactive, Gal4-VP16 FLuc inactive, TDP1 cell CPT inactive and RORgamma inh inactive.
`c1cc(CNCCc2ccc3c(c2)OCO3)ccn1` gave DT40 TDP1 no CPT inactive, Gal4-VP16 FLuc inactive, TDP1 cell CPT inactive and RORgamma inh inactive.
Screening CN1C(=O)C(Cc2c[nH]c3ccccc23)C(=O)N(C)C1=O returned Gal4-VP16 FLuc inactive, TDP1 inh inactive and RORgamma inh inactive.
`CCCCOCCCN1C(C)=CC(=C2C(=O)NC(=S)NC2=O)C=C1C` gave DT40 TDP1 no CPT inactive, Gal4-VP16 FLuc inactive, TDP1 cell CPT inactive, TDP1 inh inactive and RORgamma inh inactive.
For COc1ccc2c(c1)NP(=S)(Oc1ccccc1)N2 (centres undefined) the results were DT40 TDP1 no CPT 15µM, Gal4-VP16 FLuc inactive, TDP1 cell CPT inconclusive, TDP1 inh inactive and RORgamma inh inactive.
For COC(=O)C1(C(=O)O)Cc2cc([N+](=O)[O-])ccc2N2CCCC21 (centres undefined) the results were DT40 TDP1 no CPT inactive, Gal4-VP16 FLuc inactive, TDP1 cell CPT inactive and RORgamma inh inactive.
